Data reported in PubChem BioAssay (NCI).
This is part of a sample that, as a whole, favours compounds with a hit. Of some 83,000 tested, about 20% had one in any assay.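 Interpretation: 100, growth as untreated; towards 0, rising growth inhibition; 0, no net growth; 0 to -100, cell death. Compounds scoring below 10 were considered active.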 Unmarked numbers belong to inactive results. Activity calls are given as the source filed them.

What was measured:
Experiment in all cases: NCI-60 one-dose screen, 48 h (100 = growth as untreated, 0 = no growth, -100 = all killed)
Details in all cases: 10 µM unless noted
SR leukemia = system: SR leukemia
RPMI-8226 leukemia = system: RPMI-8226 leukemia
OVCAR-8 ovarian = system: OVCAR-8 ovarian
OVCAR-5 ovarian = system: OVCAR-5 ovarian
OVCAR-4 ovarian = system: OVCAR-4 ovarian
SK-OV-3 ovarian = system: SK-OV-3 ovarian
IGROV1 ovarian = system: IGROV1 ovarian
OVCAR-3 ovarian = system: OVCAR-3 ovarian
NCI/ADR-RES ovarian = system: NCI/ADR-RES ovarian
T-47D breast = system: T-47D breast
BT-549 breast = system: BT-549 breast
MDA-MB-435 melanoma = system: MDA-MB-435 melanoma
SW-620 colon = system: SW-620 colon
MCF7 breast = system: MCF7 breast
HCT-116 colon = system: HCT-116 colon
HCC-2998 colon = system: HCC-2998 colon
KM12 colon = system: KM12 colon
HS 578T breast = system: HS 578T breast

| SMILES | growth (SR leukemia) | growth (RPMI-8226 leukemia) [%] | growth (OVCAR-8 ovarian) [%] | growth (OVCAR-5 ovarian) [%] | growth (OVCAR-4 ovarian) | growth (SK-OV-3 ovarian) | growth (IGROV1 ovarian) | growth (OVCAR-3 ovarian) | growth (NCI/ADR-RES ovarian) [%] | growth (T-47D breast) [%] | growth (BT-549 breast) [%] | growth (MDA-MB-435 melanoma) | growth (SW-620 colon) [%] | growth (MCF7 breast) [%] | growth (HCT-116 colon) | growth (HCC-2998 colon) [%] | growth (KM12 colon) [%] | growth (HS 578T breast) [%] |
| --- | --- | --- | --- | --- | --- | --- | --- | --- | --- | --- | --- | --- | --- | --- | --- | --- | --- | --- |
| O=C(N/N=C/c1ccc(Oc2ccccc2)cc1)c1cnn2c1NC(c1ccccc1)C2 (stereo not drawn) | 31% | 75.7 | 52.1 | 78 | 26.6% | 48.5% | 59.3% | -32.6% (active) | 68.7 | 43 | 81.1 | 4.46% (active) | 42.1 | 17.7 | 32.2% | 71.8 | 44.7 |  |
| Cc1ccc(-n2cc(-c3ccccc3)c3c2N=NN2CCN=C32)cc1 | 86% | 93.4 | 107 | 101 | 97.2% | 104% | 88.5% | 106% |  | 93.5 | 125 | 101% | 92.5 | 98.7 | 95.8% | 111 | 102 | 100 |
| OCc1cnccc1NCCCOc1ccccc1 | 99.9% | 100 | 102 | 113 | 102% | 114% | 110% | 107% | 102 | 101 | 108 | 110% | 98.3 | 92.1 | 100% | 97.1 | 106 |  |
| COc1ccc(CCn2cncc2-c2c[nH]c3ccccc23)cc1 | 93.3% | 73.4 | 93.5 | 90.2 | 79.4% | 87.7% | 56.4% | 88.4% |  | 80.2 | 90 | 100% | 87.9 | 78.7 | 80.5% | 91.8 | 97.8 | 78.2 |
| CNC(=O)c1cc(Cn2nc(C)c(NC(=O)Nc3ccc(Cl)c(C(F)(F)F)c3)c2C)ccn1 | 91.9% | 94.9 | 97 | 99.7 | 87.1% | 95.2% | 109% | 109% |  | 85 | 98.6 | 100% | 111 | 93.8 | 86.7% | 105 | 106 | 97.1 |
| O=C(Nc1ccccc1C(=O)N/N=C(\c1ccccc1)c1ccccn1)c1ccc(F)cc1 | 14.4% | 29.1 | 17.1 | 41.7 | -5.03% (active) | 2.2% (active) | 22.8% | 18.1% |  | 12.7 | 16.1 | 29.5% | 30.2 | 12.7 | 17% | 32.5 | 26.6 | 59.9 |
| O=C(NO)c1ccc(-n2nc(-c3ccccc3)c3ccccc32)cc1 | 22.8% | 32.6 | 32.6 | 63.8 | 19.2% | 58.7% | 44.9% | 1% (active) | 22.7 | 37.3 | 67.2 | 84.7% | 41.2 | 22.4 | 7.64% (active) | 44.1 |  |  |
| Cc1cnc(C(=O)Nc2nc3ccc(S(=O)(=O)Nc4ccc(C(C)(C)C)cc4)cc3[nH]2)cn1 | 12.3% | 18.6 | 29.2 | 34.8 | 46.5% | 43% | 35.1% | -14.3% (active) | 13.8 | 27.1 | 26.7 | -64.6% (active) | 18.6 | 22.4 | 14.2% | 33.3 | 22.9 |  |
| ClC1=C(Br)C(Br)(Br)C(=C(Br)Br)C1(Br)Br | 44% | 73.1 | 85.1 | 110 | 99.1% | 118% | 102% | 75% |  | 73.6 | 113 | 107% | 54 | 76.8 | 79.9% | 115 | 101 | 103 |
| CCCCCN1C=C/C(=C\C(=O)n2ccc3ccccc32)c2ccccc21 | 82.8% | 73.7 | 93.6 | 93.7 | 71.6% | 78.5% | 65.5% | 86.4% |  | 70 | 96.9 | 96.1% | 85.2 | 73.5 | 72.6% | 107 | 89.2 | 92.2 |
| O=C(Nc1cccc(C(=O)N2CCc3ccc(Cl)cc32)c1)c1ccco1 | 20.4% | 34.6 | 51.5 | 70.7 | 70.5% | 82.6% | 31.1% | 18.2% |  | 33.6 | 37.2 | -2.72% (active) | 29.8 | 21.6 | 18.9% | 68 | 33.6 | 28.9 |
| O=C(Cc1ccc(/C=C/C(=O)c2nccs2)cc1)Nc1ccccc1 | 2.31% (active) | 67 | 90.5 | 99.9 | 97.2% | 112% | 91.7% | 88.9% | 101 | 92.8 | 93 | 100% | 51.9 | 84.4 | -43.8% (active) | 105 | 70.7 |  |
| O=C(Nc1cccc(C2=NCCN2)c1)c1ccc(-c2ccc(C(=O)Nc3cccc(C4=NCCN4)c3)cc2)cc1 | 72.4% | 24.8 | 80.7 | 88.5 | 96.6% | 111% | 88.7% | 121% | 104 | 58.5 | 93.4 | 57.4% | 69.2 | 18.5 | 72.7% | 81.1 | 60.4 |  |
| O=S(=O)(NCCNc1nccc(-c2c(-c3cccc(F)c3)nc3sccn23)n1)c1ccc(Br)cc1 | 31.7% | 58 | 45.5 | 83.6 | 47% | 77.3% | 8.47% (active) | 62.4% | 61.8 | 30.5 | 63.3 | 21.3% | 54.8 | 23.5 | 33.9% | 79.5 | 42.5 |  |
| COc1cc2c(cc1OC)C(=O)/C(=C/c1cc(C)c(O)c(C)c1)S2 | 18.7% | 21.6 | 37 | 64.7 | 84.7% | 52.1% | 35.6% | -5.93% (active) | 15.3 | 42 | 36.9 | -9.36% (active) | 33.4 | 20 |  | 60.4 |  |  |
| NNC(=O)c1ccc(-n2nc(-c3ccccc3)c3ccccc32)cc1 | 83.5% | 86.4 | 77 | 93.8 |  | 98.9% | 73.7% | 8.87% (active) | 91.5 | 38.1 | 73.6 | 93.9% | 95.5 | 74 | 82.2% | 54.8 | 94.8 | 73 |
| CC(=O)CCC(=O)OCc1cc(=O)c(O)co1 | 86.4% | 107 | 108 | 93.5 |  | 128% | 98.6% | 106% | 98.3 | 111 | 102 | 106% | 97 | 99 | 97.3% | 87.3 | 93.5 | 103 |
| Cn1nc(CC#N)c2c(=N)n(N)cnc21 | 93.4% | 117 | 104 | 93.5 |  | 99.8% | 103% | 112% | 113 | 105 | 122 | 107% | 104 | 100 | 119% | 120 | 102 | 114 |
